Here are results for 6 compounds from PubChem BioAssay (Tox21).

Unmarked numbers belong to inactive results. Inconclusive results are not listed. Calls of active or inactive are those of the source. Unless noted, calls follow the shape of the dose curve; as a rule, active = well fitted curve in the direction sought with a large enough effect in the repeat runs; inconclusive = weak or mixed curves; inactive = no such curve, though single readings can be large; an effect the other way counts as inactive or inconclusive.

Assay [1] in a line: qHTS assay to identify small molecule agonists of the estrogen receptor alpha (ER-alpha) signaling pathway in the presence of an antagonist - cell viability counter screen (AID 1259386). Also: series mostly up to about 92 µM; nearly all actives have a fitted effect of over 30% in size. Put shortly:
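Compounds tested at 15 concentrations for 22 h at 37C alongside 10.0nM (final) ICI-182,780 antagonist, in VM7Luc4E2 cells grown in phenol red-free, charcoal-stripped medium. Viability read by CellTiter-Fluor fluorescence after 1 h reagent incubation.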
(In general: In qHTS, concentration-response curves come from the screen itself.)

For assay [2], the target named is Progesterone receptor (Homo sapiens) (UniProt P06401). Description: qHTS assay to identify small molecule agonists of the progesterone receptor (PR) signaling pathway (AID 1346784; calls by dose curve; also: nearly all actives have a fitted effect of over 30% in size; also: potency is read from the fitted curve at half-maximal effect). Put shortly:
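The screen uses PR-UAS-bla HEK 293T cells in charcoal-stripped serum (2%). Compounds are applied for 16 hr at 37C after a 6 hr pre-incubation, and reporter activity is detected with a FRET beta-lactamase substrate after 2 hr at room temperature.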

For assay [3] the target is unchanged. Description: qHTS assay to identify small molecule antagonists of the progesterone receptor (PR) signaling pathway (AID 1346795; active = well fitted inhibition curve with a large enough effect in the signal ratio in the repeat runs, not every such curve was filed as active; the % refers to the signal ratio). Put shortly: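 After 6 hr plating at 37C in 2% stripped-serum medium, PR-UAS-bla HEK293T cells got compounds, then 1 nM R5020. Sixteen hours later, LiveBLAzer substrate was applied for 2 hr at room temperature and fluorescence was recorded.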

The nature of assay [4]: qHTS assay to identify small molecule antagonists of the progesterone receptor (PR) signaling pathway - cell viability counter screen (AID 1346798). Also: series mostly up to about 92 µM; nearly all actives have a fitted effect of over 50% in size. Put shortly: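 Viability was determined by ATP-based luminescence (CellTiter-Glo) in PR-UAS-bla HEK293T cells cultured in 2% charcoal-stripped serum and incubated 16 hr with compounds under R5020 stimulation.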
Assay [5] in a line: qHTS assay to identify small molecule antagonists of the TGF-beta/Smad signaling pathway - cell viability counter screen (AID 1346824). Also: nearly all actives have a fitted effect of over 50% in size. Put shortly: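 SBE-bla HEK 293T cells, incubated overnight, then compound plus 0.25 ng/mL TGF-beta1 (stock added) for 5 hr at 37 C. Viability was read in the same wells by CellTiter-Glo luminescence after 30 min at room temperature.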
A short description of assay [6]: qHTS assay to identify small molecule agonists of the TGF-beta/Smad signaling pathway (AID 1346859; active = well fitted activation curve with a large enough effect in the signal ratio in the repeat runs, not every such curve was filed as active; the % refers to the signal ratio; also: series mostly up to about 77 µM). Put shortly:
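Dual-wavelength fluorescence (460/530 nm emission) quantified beta-lactamase expression under the Smad binding element in HEK 293T cells following 5 hr compound treatment at 37 C.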

The target in assay [7] is Thyrotropin-releasing hormone receptor (Homo sapiens) (UniProt P34981). Nature of the assay: qHTS assay to identify small molecule antagonists of the thyrotropin-releasing hormone receptor (TRHR) signaling pathway (AID 1346877; active = well fitted inhibition curve with a large enough effect in the repeat runs, not every such curve was filed as active; also: series mostly up to about 51 µM). Put shortly: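 Antagonist mode: after a 5 min room-temperature compound exposure, cells were stimulated with 1 nM (final) TRH. Dye-loaded TRHR-HEK293 cells were used, and calcium-dependent fluorescence was followed for 3 min, with 15-point titrations run in triplicate.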

For assay [8] the target is unchanged. Nature of the assay: qHTS assay to identify small molecule agonists of the thyrotropin-releasing hormone receptor (TRHR) signaling pathway (AID 1346891; calls by dose curve;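 also: HEK293 cells expressing TRHR with calcium dye readout; series mostly up to about 58 µM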). Put shortly: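 Kinetic fluorescence (3 min, 1 s intervals) reported intracellular calcium after compound transfer onto TRHR-Hek293 cells pre-loaded with dye for 2 h at 37 °C.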
The nature of assay [9]: Human pregnane X receptor (PXR) small molecule agonists, qHTS cell viability counter screen (AID 1346977). Also: nearly all actives have a fitted effect of over 50% in size. Also: potency is read from the fitted curve at half-maximal effect. Put shortly: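 HepG2 cells stably carrying the PXR-Luc reporter are cultured with 5% charcoal-stripped FBS and treated with compounds for 24hr. CellTiter-Fluor is added at 23hr and fluorescence is read after 1hr.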
The nature of assay [10]: Caspase-3/7 induction in CHO-K1 cells by small molecules, qHTS cell viability counter screen (AID 1346979). Also: nearly all actives have a fitted effect of over 35% in size. Also: potency is read from the fitted curve at half-maximal effect. Put shortly:
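Seeding: 1,500 CHO-K1 cells/well. Rest: 5hr, 37C. Treatment: compounds in DMSO, 16hr. Read: CellTiter-Fluor, 1hr, fluorescence.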

Assay [11] can be described thus: Caspase-3/7 induction in CHO-K1 cells by small molecules, qHTS assay (AID 1346980). Also: nearly all actives have a fitted effect of over 15% in size. Put shortly:
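Wild-type CHO-K1 cells exposed to compounds for 17hr at 37 C, 5% CO2. Caspase-3/7 activity then measured by Caspase-Glo 3/7 luminescence after 30min at room temperature.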

A short description of assay [12]: Caspase-3/7 induction in HepG2 cells by small molecules, qHTS cell viability counter screen (AID 1346981). Also: series mostly up to about 92 µM; nearly all actives have a fitted effect of over 30% in size. Put shortly:
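CellTiter-Fluor fluorescence measured viability in the same wells used for Caspase-Glo 3/7. HepG2 (wild type) at 2,000 cells/well were pre-incubated 5 hr, dosed, and given reagent at 16 hr, with 1 hr further at 37C.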

For assay [13], the target named is Nuclear receptor subfamily 1 group I member 2 (Homo sapiens) (UniProt O75469). Description: Human pregnane X receptor (PXR) small molecule agonists, qHTS assay (AID 1346982). Also: nearly all actives have a fitted effect of over 35% in size. Also: potency is read from the fitted curve at half-maximal effect. Put shortly: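 Agonist mode: luminescence from ONE-Glo after 24 h compound exposure at 37C in HepG2 cells carrying hPXR-responsive CYP3A4 luciferase, plated in charcoal-stripped serum medium 5 h beforehand.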

The target of assay [14] is Cytochrome P450 2D6 (Homo sapiens) (UniProt P10635). Nature of the assay: Cytochrome P450 Family 2 Subfamily D Member 6 (CYP2D6) small molecule antagonists: luciferase reporter qHTS assay (AID 1671196). Also: series mostly up to about 120 µM; nearly all actives have a fitted effect of over 50% in size. Put shortly:
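CYP2D6 activity was followed as luminescence from its luciferin product after a 1 h NADPH-driven reaction at room temperature. Enzyme-substrate mix and compound were pre-incubated for 10 min, and the signal was read 20 min after adding detection reagent.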
A general note: In a reporter assay the amount or activity of a reporter protein is the signal.

Assay [15] is described as follows: qHTS assay to identify small molecule agonists of the TGF-beta/Smad signaling pathway - cell viability counter screen (AID 1346829). Also: top concentration of the series differs between compounds; nearly all actives have a fitted effect of over 45% in size. Put shortly: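 Compound-treated SBE-bla HEK 293T cells (5 hr, 37 C) were assessed for viability with CellTiter-Glo in parallel with the reporter read.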
The nature of assay [16]: qHTS assay to identify small molecule agonists of the progesterone receptor (PR) signaling pathway - cell viability counter screen (AID 1346799; calls by dose curve; also: nearly all actives have a fitted effect of over 45% in size). Put shortly: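 Viability was scored by ATP luminescence (CellTiter-Glo, 30 min, room temperature) in the same wells used for the reporter readout, after 16 hr compound exposure of PR-UAS-bla HEK293T cells.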
The nature of assay [17]: Caspase-3/7 induction in HepG2 cells by small molecules, qHTS assay (AID 1346978). Also: nearly all actives have a fitted effect of over 15% in size. Put shortly:
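Wild-type HepG2 cells, 2,000/well, settled 5 hr at 37 C and 5% CO2, then compound-treated for 17 hr; caspase-3/7 activity read by luminescent Caspase-Glo 3/7 after 30 min at room temperature.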

In assay [18] the target is Nuclear receptor subfamily 1 group I member 2 (Rattus norvegicus) (UniProt Q9R1A7). Nature of the assay: Rat pregnane X receptor (rPXR) activation by small molecules, qHTS assay (AID 1346983). Also: nearly all actives have a fitted effect of over 20% in size. To be noted: rPXR luciferase reporter cells, One-Glo luminescence, 24 h; active compounds read high. Put shortly: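 Cell-based rPXR activation assay: rPXR cells, 2,000 per well, rested 5hr at 37 C, then exposed to compounds in DMSO for 24 hr at 37 C. Luciferase activity read by One-Glo luminescence after 30 min at room temperature.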

Assay [19] addresses Nuclear receptor subfamily 1 group I member 2 (Homo sapiens) (UniProt O75469). Description: Human pregnane X receptor (PXR) activation by small molecules, qHTS assay (AID 1346985). Also: nearly all actives have a fitted effect of over 40% in size. Put shortly:
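DPX-2 cells (HepG2 co-transfected with a PXR response element and a CYP3A4-promoter luciferase construct) were seeded at 2,000 per well, rested 5 hr at 37C, then exposed to DMSO-dissolved compounds for 24 hr. Activation was read as luciferase luminescence.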
% is scaled to controls: 0 for no effect and ±100 for the full control effect.

Sequence of Nuclear receptor subfamily 1 group I member 2 (Homo sapiens) (O75469 whole entry, looked up): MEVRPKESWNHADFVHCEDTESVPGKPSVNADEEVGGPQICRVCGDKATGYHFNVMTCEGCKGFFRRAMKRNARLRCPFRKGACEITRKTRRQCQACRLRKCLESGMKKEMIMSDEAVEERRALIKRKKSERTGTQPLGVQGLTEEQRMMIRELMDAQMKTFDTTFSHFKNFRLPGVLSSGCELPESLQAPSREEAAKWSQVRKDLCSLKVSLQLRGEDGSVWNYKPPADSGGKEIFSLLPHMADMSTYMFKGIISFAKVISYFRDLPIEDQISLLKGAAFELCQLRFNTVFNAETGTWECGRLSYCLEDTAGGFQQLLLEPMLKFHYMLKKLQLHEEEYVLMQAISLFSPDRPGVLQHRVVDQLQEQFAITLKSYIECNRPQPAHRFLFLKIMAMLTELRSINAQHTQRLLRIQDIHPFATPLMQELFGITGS
Sequence of Thyrotropin-releasing hormone receptor (Homo sapiens) (P34981 whole entry, looked up): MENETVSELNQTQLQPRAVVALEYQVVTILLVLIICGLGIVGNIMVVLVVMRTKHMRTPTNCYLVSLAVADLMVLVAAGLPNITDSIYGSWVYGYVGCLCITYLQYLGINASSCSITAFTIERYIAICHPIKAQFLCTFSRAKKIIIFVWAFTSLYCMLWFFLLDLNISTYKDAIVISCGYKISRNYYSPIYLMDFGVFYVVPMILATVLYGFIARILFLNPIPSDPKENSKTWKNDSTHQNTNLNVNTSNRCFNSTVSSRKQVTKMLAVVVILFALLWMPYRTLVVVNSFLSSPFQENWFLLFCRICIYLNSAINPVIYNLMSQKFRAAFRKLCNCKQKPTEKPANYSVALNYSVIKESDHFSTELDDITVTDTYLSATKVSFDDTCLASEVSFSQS
Sequence of Progesterone receptor (Homo sapiens) (P06401 whole entry, looked up): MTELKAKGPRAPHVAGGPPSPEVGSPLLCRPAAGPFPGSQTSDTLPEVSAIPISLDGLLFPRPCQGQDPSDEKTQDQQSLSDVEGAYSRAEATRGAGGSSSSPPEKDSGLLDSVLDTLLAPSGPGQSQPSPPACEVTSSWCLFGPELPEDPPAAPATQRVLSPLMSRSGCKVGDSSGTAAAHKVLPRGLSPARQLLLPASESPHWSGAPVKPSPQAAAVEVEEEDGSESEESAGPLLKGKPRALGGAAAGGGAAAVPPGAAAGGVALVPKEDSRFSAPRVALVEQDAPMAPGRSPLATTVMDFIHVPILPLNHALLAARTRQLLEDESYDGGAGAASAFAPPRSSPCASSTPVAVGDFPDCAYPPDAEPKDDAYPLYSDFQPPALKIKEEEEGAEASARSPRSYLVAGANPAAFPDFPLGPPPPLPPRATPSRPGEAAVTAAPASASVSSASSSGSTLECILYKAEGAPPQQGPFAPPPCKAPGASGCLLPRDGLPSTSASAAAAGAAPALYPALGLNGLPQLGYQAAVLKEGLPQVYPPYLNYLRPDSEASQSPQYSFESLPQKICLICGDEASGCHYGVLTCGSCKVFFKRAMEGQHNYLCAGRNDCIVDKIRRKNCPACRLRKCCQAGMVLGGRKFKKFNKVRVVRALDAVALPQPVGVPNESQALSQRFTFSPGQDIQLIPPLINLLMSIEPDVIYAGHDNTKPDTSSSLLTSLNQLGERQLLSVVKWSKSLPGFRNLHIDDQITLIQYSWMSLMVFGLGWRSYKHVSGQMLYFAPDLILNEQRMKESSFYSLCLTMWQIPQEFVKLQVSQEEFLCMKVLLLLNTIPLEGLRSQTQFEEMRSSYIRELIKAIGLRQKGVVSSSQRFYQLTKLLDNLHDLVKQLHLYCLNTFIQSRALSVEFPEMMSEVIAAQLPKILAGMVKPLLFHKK
Sequence of Cytochrome P450 2D6 (Homo sapiens) (P10635 whole entry, looked up): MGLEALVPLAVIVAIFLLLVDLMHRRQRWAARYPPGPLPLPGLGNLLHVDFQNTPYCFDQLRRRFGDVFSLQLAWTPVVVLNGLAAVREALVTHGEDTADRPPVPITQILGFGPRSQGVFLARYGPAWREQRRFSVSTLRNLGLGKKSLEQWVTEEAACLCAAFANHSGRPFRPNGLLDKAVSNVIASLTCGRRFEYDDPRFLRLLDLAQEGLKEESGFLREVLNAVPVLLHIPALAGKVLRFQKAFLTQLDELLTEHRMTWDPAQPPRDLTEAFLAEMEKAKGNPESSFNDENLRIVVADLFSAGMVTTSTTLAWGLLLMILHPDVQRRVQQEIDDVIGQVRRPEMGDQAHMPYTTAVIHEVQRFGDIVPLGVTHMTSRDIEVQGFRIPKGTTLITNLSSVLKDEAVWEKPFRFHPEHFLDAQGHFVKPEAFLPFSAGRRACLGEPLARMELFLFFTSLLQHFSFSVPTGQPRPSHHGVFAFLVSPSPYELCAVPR
Sequence of Nuclear receptor subfamily 1 group I member 2 (Rattus norvegicus) (Q9R1A7 whole entry, looked up): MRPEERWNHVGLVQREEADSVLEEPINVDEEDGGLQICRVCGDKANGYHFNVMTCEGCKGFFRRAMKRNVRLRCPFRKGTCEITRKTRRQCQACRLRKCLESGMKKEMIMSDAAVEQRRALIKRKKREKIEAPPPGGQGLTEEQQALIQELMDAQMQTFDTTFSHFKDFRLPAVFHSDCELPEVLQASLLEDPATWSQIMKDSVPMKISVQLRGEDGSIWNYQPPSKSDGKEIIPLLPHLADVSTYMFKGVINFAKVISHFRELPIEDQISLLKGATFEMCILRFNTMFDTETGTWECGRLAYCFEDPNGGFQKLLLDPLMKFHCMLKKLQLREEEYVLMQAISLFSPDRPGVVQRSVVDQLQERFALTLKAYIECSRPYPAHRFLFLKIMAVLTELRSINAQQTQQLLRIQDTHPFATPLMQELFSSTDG

`C#Cc1ccc(-c2ccccc2F)cc1`: the Potency result in assay [1], in [2], in assay [3], in assay [4], in assay [5] and in assay [6] was “inactive” in each case. For the same compound, the Potency entry in assay [7], in assay [9], in assay [10], in assay [11], in [12] and in assay [13] was “inactive” throughout. The Potency entry in [14] is “inactive”. In addition, the result in [8] was inactive.
`C/C=C/C=C/COC(=O)C(C)C`: the Potency entry in assay [1], in [2], in [3], in [4], in assay [5] and in assay [15] was “inactive” throughout. Besides, the Potency entry in [7], in assay [11] and in assay [14] was “inactive” in each case. In addition, the compound was called inactive in assay [8]. The Potency in [9] is 68.6 µM (active); in assay [10], 54.5 µM (active); in [13], 43.3 µM (active).
With `CCCC(=O)OCCc1ccccc1`, the Potency entry in assay [1], in assay [2], in assay [4], in assay [16], in [5] and in [15] was “inactive” in each case. Moreover, the Potency entry in [6], in [7], in assay [9], in assay [17], in assay [10] and in [11] was “inactive” in each case. Moreover, the Potency result in assay [12], in assay [13] and in assay [14] was “inactive” throughout. Moreover, the outcome in [8] was inactive.
In the case of `O=C(O)CN(CCN(CC(=O)O)CC(=O)O)CC(=O)O`, the activity change, negative = cytotoxicity in assay [1] was 0.548% [at 3.27 µM]; in assay [4] it was 3.78% [at 3.27 µM]; in assay [15], 9.65% [at 2.72 µM]; in assay [9], 0.665% [at 3.27 µM]; in assay [10], 5.31% [at 3.27 µM]; in assay [12], -2.26% [at 3.27 µM]. Besides, the Potency in [2] was 0.0097 µM (active). Moreover, the activity change, negative = inhibition in assay [3] is 7.88% [at 3.27 µM]. In addition, in [5], the viability change, negative = cytotoxic is -0.549% [at 2.72 µM]. Moreover, in assay [6], the activation was -0.839% [at 2.72 µM]. Moreover, in assay [17], the caspase activation is -0.861% [at 3.27 µM]. The caspase-3/7 activation in [11] is -0.0599% [at 3.27 µM]. The max activation in [18] is -0.541%.
For the compound `Nc1ccc(C(=O)O)c(O)c1`, the Potency result in assay [1], in assay [2], in assay [3], in assay [16], in [5] and in assay [15] was “inactive” throughout. The Potency entry in assay [6], in assay [7], in assay [9], in [17], in [10] and in [11] was “inactive” each time. For the same compound, the Potency entry in assay [12], in assay [13], in assay [19] and in assay [14] was “inactive” each time. In addition, the compound was called inactive in assay [8]. Moreover, the max activation in assay [18] was -0.56%.
As for `CC(=O)OCC=C(C)C`, the Potency entry in assay [1], in assay [2], in assay [3], in [16], in [5] and in assay [6] was “inactive” each time. In addition, the Potency entry in assay [9], in assay [17], in assay [10], in [12], in assay [13] and in assay [14] was “inactive” in each case.
